According to PubChem BioAssay (NCI):
About 79,000 compounds went through this panel and 15% of them were active in at least one assay; those are over-represented in the sample as a whole. Activity calls are given as the source filed them. No stated cut-off is given here; in the data, active means growth inhibition above about 70%; inactive means the rest.

Experiments:
[1] = NCI Yeast Anticancer Drug Screen. Data for the rad50 strain (AID 155);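 further: 0% = growth of vehicle-only cultures of the same strain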; conditions: S. cerevisiae rad50 strain growth inhibition, active compounds read high
How it was run: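 Vehicle-treated cultures provide the reference for the growth inhibition reported for compound-exposed, repair-deficient yeast.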

[2] = NCI Yeast Anticancer Drug Screen. Data for the mec2-1 strain (AID 157); conditions: S. cerevisiae mec2-1 strain, active compounds read high
How it was run: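 Readout is yeast growth inhibition, normalised to vehicle-treated controls, in the mec2-1 strain exposed to compound.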

[3] = NCI Yeast Anticancer Drug Screen. Data for the sgs1 mgt1 strain (AID 161);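 further: 0% = growth of cultures given vehicle only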; conditions: S. cerevisiae sgs1 mgt1 strain, active compounds read high
How it was run: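 Yeast cells carrying a defined DNA-repair defect were exposed to test compounds. Growth inhibition was measured relative to vehicle-treated controls.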

[4] = NCI Yeast Anticancer Drug Screen. Data for the cln2 rad14 strain (AID 165);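 further: 0% = growth equal to vehicle treated cultures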; conditions: S. cerevisiae cln2 rad14 strain, active compounds read high
How it was run: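 Relative to vehicle controls, growth inhibition of compound-treated cln2 rad14 yeast was recorded.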

[5] = NCI Yeast Anticancer Drug Screen. Data for the bub3 strain (AID 167); conditions: S. cerevisiae bub3 mutant strain, active compounds read high
How it was run: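 Mutant yeast screening strain plus compound; vehicle-treated cultures serve as the 0% inhibition reference.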

[6] = NCI Yeast Anticancer Drug Screen. Data for the mlh1 rad18 strain (AID 175); conditions: S. cerevisiae mlh1 rad18 strain growth inhibition, active compounds read high
How it was run: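 Test agents were incubated with a yeast strain of defined genotype (DNA damage repair defect). Inhibition of growth was derived by comparison with vehicle-exposed cultures.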

[7] = at 5.0 µM (retest, dose inferred, filed as 0.5)
[8] = at 50.0 µM (retest, dose inferred, filed as 5.0)

Measured: growth inhibition

CC1(C)N=c2cc3c(cc2N1c1ccc(Cl)cc1)=Nc1ccccc1N3c1ccc(Cl)cc1
active: [1]; at 50.0 µM 96.1% | [2]; at 50.0 µM 94.2% | [3]; at 50.0 µM 97.1% | [4]; at 50.0 µM 95.2% | [5]; at 50.0 µM 94% | [6]; at 50.0 µM 96.3%
inactive: [1]; [7] 17% | [1]; [8] -4% | [2]; [7] 7% | [2]; [8] -4% | [3]; [7] 16% | [3]; [8] 1% | [4]; [7] 10% | [4]; [8] -4% | [5]; [7] 7% | [5]; [8] 1% | [6]; [7] 35% | [6]; [8] -5%

O=C(/C=C/c1ccccc1)c1ccccc1O
inactive: [1]; [7] 9% | [2]; [7] 4% | [2]; [8] 49% | [3]; [7] 4% | [3]; [8] 55% | [3]; at 50.0 µM 46% | [4]; [7] 2% | [4]; [8] 40% | [4]; at 50.0 µM 53.6% | [5]; [7] 1% | [5]; at 50.0 µM 49.1% | [6]; [7] 1% | [6]; at 50.0 µM 45.6%
active: [1]; [8] 78% | [1]; at 50.0 µM 98.5% | [2]; at 50.0 µM 99.2% | [5]; [8] 80% | [6]; [8] 78%

COc1cccc(N=N/C(=N\NC(=O)c2cc(Br)ccc2O)c2ccc(N(CCC#N)CCC#N)cc2OC)c1
inactive: [1]; [7] 17% | [1]; [8] 30% | [2]; [7] 22% | [2]; [8] 35% | [2]; at 50.0 µM 48.9% | [3]; [7] -8% | [3]; [8] 34% | [3]; at 50.0 µM 34.5% | [4]; [7] 0% | [4]; [8] 19% | [4]; at 50.0 µM 20.9% | [5]; [7] -2% | [5]; [8] 42% | [5]; at 50.0 µM 39.4% | [6]; [7] 26% | [6]; [8] 43%
active: [1]; at 50.0 µM 72% | [6]; at 50.0 µM 76.2%

Nc1cc(-c2ccccc2)ccc1O
active: [1]; at 50.0 µM 98.7% | [2]; [8] 80% | [2]; at 50.0 µM 97.9% | [3]; at 50.0 µM 93.6% | [4]; at 50.0 µM 79.1% | [5]; at 50.0 µM 99.1% | [6]; [8] 89% | [6]; at 50.0 µM 99.5%
inactive: [1]; [7] 5% | [1]; [8] 63% | [2]; [7] -2% | [3]; [7] 5% | [3]; [8] 37% | [4]; [7] -3% | [4]; [8] 6% | [5]; [7] 0% | [5]; [8] 29% | [6]; [7] 8%

Cc1cc(O)c2c(c1)C(=O)C(c1c(C)cc3c(c1O)C(=O)C1OC1C3=O)=CC2=O (stereo not given)
active: [1]; [7] 98% | [1]; [8] 96% | [1]; at 50.0 µM 76.8% | [2]; [7] 99% | [2]; [8] 96% | [2]; at 50.0 µM 76.2% | [3]; [7] 99% | [3]; [8] 95% | [3]; at 50.0 µM 89.7% | [4]; [7] 98% | [4]; [8] 95% | [4]; at 50.0 µM 79.3% | [5]; [7] 99% | [5]; [8] 95% | [5]; at 50.0 µM 79.2% | [6]; [7] 98% | [6]; [8] 97% | [6]; at 50.0 µM 87.8%

COc1ccc(/C=C2/C(=O)ON=C2C)cc1
active: [1]; at 50.0 µM 76% | [5]; at 50.0 µM 88.5%
inactive: [1]; [7] 12% | [1]; [8] 10% | [2]; [7] 5% | [2]; [8] 41% | [2]; at 50.0 µM 45.8% | [3]; [7] -6% | [3]; [8] 29% | [3]; at 50.0 µM 41.8% | [4]; [7] -12% | [4]; [8] 26% | [4]; at 50.0 µM 46% | [5]; [7] 11% | [5]; [8] 23% | [6]; [7] 11% | [6]; [8] 12% | [6]; at 50.0 µM 23.7%

O=C(O)c1cccc2cccc(-c3c4ccc(=O)c(O)c-4oc4c(O)c(O)ccc34)c12
active: [1]; [7] 86% | [1]; [8] 96% | [1]; at 50.0 µM 87% | [2]; [7] 84% | [2]; [8] 97% | [2]; at 50.0 µM 90% | [3]; [7] 93% | [3]; [8] 98% | [3]; at 50.0 µM 90% | [4]; [8] 97% | [4]; at 50.0 µM 89% | [5]; [7] 93% | [5]; [8] 97% | [5]; at 50.0 µM 87.5% | [6]; [7] 96% | [6]; [8] 95% | [6]; at 50.0 µM 85.7%
inactive: [4]; [7] 62%

CC(=O)N1CC(=O)NC1=S
inactive: [1]; [7] -10% | [1]; [8] -18% | [1]; at 50.0 µM 69.6% | [2]; [7] -11% | [2]; [8] -14% | [2]; at 50.0 µM 39.9% | [3]; [7] -5% | [3]; [8] -17% | [3]; at 50.0 µM 25.3% | [4]; [7] -4% | [4]; [8] 7% | [4]; at 50.0 µM 53.1% | [5]; [7] -36% | [5]; [8] -12% | [5]; at 50.0 µM 5.45% | [6]; [7] -24% | [6]; [8] -33% | [6]; at 50.0 µM 67.3%

CC(C)Nc1ccc(Nc2ccc(NC(C)C)cc2)cc1
active: [1]; [8] 81% | [2]; [8] 74% | [2]; at 50.0 µM 97% | [4]; [8] 73% | [4]; at 50.0 µM 92.9% | [5]; [8] 80% | [5]; at 50.0 µM 92.5% | [6]; at 50.0 µM 92.3%
inactive: [1]; [7] 0% | [1]; at 50.0 µM 65.7% | [2]; [7] -21% | [3]; [7] -1% | [3]; [8] 59% | [3]; at 50.0 µM 48% | [4]; [7] -10% | [5]; [7] -7% | [6]; [7] -15% | [6]; [8] 51%

O=C(Cc1nc2cc(Cl)c(Cl)cc2nc1CC(=O)c1cccnc1)c1cccnc1
inactive: [1]; [7] -7% | [2]; [7] -17% | [3]; [7] -12% | [4]; [7] -5% | [5]; [7] -1% | [6]; [7] -2%
active: [1]; [8] 96% | [1]; at 50.0 µM 96.3% | [2]; [8] 96% | [2]; at 50.0 µM 98.2% | [3]; [8] 97% | [3]; at 50.0 µM 92.6% | [4]; [8] 98% | [4]; at 50.0 µM 94.3% | [5]; [8] 98% | [5]; at 50.0 µM 95.4% | [6]; [8] 98% | [6]; at 50.0 µM 97.8%
